# Experimental data: PMC7862700, “An all-to-all approach to the identification of sequence-specific readers for epigenetic DNA modifications on cytosine”
# Tests used:
# Experiment in all cases: DAPPL (digital affinity profiling via proximity ligation, sequencing); 10 mM Tris-HCl pH 7.5, 50 mM NaCl, 1 mM DTT, 4% glycerol, room temperature, 30 min; GST-TFs on glutathione beads, 16-mer random dsDNA library, 0.1% formaldehyde crosslink after washing; high values mean tight binding
# FLI1 = target: T1, FLI1 (Homo sapiens, UniProt Q01543 1-452); conditions: protein: recombinant; tags: N-terminal GST; dsDNA, one strand shown
# T1 sequence: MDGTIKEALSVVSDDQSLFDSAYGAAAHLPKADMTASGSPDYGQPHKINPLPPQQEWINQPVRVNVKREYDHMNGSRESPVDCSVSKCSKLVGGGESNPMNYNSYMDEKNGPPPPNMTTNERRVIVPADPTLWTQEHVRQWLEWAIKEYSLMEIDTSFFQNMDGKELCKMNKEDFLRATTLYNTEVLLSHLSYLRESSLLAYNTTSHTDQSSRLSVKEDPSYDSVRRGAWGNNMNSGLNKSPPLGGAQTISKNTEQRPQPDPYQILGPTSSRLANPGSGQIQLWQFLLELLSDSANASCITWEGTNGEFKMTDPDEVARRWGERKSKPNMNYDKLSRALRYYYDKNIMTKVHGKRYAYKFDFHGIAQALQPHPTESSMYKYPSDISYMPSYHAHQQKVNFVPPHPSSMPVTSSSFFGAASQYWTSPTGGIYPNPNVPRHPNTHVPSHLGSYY
# How it was run: (§1)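 Pools were built from human transcription factors expressed in yeast as GST fusions, captured on glutathione beads and DNA-barcoded, along with a tag-only sample. Incubation with 200 nmole of a 16-mer random double-stranded DNA library lasted 30 min at room temperature in Tris/NaCl/DTT/glycerol buffer, and was followed by washing, 0.1% formaldehyde crosslinking, proximity ligation, PCR amplification and Illumina NextSeq500 sequencing. Binding signal is the quotient of each hexamer's read frequency for a factor and its frequency for the tag-only sample.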
# ELK1 = target: T2, ELK1 (Homo sapiens, UniProt P19419 1-428); conditions: protein: recombinant; tags: N-terminal GST; dsDNA, one strand shown
# T2 sequence: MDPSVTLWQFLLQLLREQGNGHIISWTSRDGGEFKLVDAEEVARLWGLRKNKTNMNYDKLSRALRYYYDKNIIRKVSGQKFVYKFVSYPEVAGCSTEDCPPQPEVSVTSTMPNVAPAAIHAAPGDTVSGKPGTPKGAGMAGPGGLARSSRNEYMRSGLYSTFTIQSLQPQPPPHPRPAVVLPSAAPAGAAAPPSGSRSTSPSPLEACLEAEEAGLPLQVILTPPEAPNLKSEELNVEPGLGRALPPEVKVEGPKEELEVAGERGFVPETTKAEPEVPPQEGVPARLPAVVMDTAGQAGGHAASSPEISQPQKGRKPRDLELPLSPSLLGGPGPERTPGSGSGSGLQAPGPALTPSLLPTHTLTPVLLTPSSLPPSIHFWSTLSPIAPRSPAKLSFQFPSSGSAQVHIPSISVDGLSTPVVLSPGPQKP
# How it was run: as §1
# GABPA = target: T3, GABPA (Homo sapiens, UniProt Q06546 1-454); conditions: protein: recombinant; tags: N-terminal GST; dsDNA, one strand shown
# T3 sequence: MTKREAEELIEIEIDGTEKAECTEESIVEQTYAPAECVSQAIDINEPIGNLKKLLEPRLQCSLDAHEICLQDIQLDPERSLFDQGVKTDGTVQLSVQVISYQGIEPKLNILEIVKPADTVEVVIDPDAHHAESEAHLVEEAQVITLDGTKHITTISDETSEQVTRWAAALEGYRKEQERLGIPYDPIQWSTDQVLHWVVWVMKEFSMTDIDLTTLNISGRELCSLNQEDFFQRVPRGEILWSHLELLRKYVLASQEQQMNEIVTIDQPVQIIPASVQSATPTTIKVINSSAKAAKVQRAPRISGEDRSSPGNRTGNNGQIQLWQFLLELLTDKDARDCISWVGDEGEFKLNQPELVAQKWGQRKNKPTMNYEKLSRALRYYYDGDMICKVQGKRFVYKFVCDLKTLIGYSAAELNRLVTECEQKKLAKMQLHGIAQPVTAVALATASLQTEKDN
# How it was run: as §1
# ERG = target: T4, ERG (Homo sapiens, UniProt P11308 1-479); conditions: protein: recombinant; tags: N-terminal GST; dsDNA, one strand shown
# T4 sequence: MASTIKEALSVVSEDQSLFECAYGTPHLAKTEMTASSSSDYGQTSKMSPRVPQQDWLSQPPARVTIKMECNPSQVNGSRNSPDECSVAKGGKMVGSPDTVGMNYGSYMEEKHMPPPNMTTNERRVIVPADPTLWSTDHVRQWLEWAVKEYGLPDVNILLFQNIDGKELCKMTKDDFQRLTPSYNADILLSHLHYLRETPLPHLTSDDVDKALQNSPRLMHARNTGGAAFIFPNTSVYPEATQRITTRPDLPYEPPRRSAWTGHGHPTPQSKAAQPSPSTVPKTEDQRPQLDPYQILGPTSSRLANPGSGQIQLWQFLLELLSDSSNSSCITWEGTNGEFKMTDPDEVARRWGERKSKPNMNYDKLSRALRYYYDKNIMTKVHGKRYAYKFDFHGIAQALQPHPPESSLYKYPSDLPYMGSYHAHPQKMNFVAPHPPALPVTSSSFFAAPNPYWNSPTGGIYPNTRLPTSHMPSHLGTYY
# How it was run: as §1
# ELF1 = ELF1 (Homo sapiens, UniProt P32519 1-619); conditions: protein: recombinant; tags: N-terminal GST; dsDNA, one strand shown
# Chain of ELF1 (P32519 whole entry): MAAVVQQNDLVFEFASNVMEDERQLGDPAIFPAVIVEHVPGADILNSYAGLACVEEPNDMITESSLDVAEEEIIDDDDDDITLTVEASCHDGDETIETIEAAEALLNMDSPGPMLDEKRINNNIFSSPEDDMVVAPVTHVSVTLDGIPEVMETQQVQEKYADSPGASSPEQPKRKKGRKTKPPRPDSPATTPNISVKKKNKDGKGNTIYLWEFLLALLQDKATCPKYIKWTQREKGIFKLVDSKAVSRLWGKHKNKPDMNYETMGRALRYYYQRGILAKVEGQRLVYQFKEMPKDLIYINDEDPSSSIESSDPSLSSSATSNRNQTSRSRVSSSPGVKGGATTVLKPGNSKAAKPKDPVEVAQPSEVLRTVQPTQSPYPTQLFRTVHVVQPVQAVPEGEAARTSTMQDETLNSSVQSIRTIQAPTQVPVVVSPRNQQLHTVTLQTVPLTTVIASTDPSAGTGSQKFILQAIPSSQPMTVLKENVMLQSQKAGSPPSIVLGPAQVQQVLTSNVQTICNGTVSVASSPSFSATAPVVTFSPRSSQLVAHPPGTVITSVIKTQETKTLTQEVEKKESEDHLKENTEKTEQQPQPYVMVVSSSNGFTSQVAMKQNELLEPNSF
# How it was run: as §1
# EHF = target: T5, EHF (Homo sapiens, UniProt Q9NZC4 1-300); conditions: protein: recombinant; tags: N-terminal GST; dsDNA, one strand shown
# T5 sequence: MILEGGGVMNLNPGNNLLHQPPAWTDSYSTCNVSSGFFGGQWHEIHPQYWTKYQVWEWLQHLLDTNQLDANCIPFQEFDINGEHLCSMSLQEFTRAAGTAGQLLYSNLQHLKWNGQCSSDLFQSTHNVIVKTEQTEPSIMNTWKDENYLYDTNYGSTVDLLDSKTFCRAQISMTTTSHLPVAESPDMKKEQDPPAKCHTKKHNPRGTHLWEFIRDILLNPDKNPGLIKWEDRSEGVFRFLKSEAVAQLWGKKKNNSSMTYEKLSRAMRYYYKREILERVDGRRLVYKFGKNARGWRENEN
# How it was run: as §1
# SPI1 = SPI1 (Homo sapiens, UniProt P17947 1-270); conditions: protein: recombinant; tags: N-terminal GST; dsDNA, one strand shown
# How it was run: as §1
# SPIB = SPIB (Homo sapiens, UniProt Q01892 1-262); conditions: protein: recombinant; tags: N-terminal GST; dsDNA, one strand shown
# Chain of SPIB (Q01892 whole entry): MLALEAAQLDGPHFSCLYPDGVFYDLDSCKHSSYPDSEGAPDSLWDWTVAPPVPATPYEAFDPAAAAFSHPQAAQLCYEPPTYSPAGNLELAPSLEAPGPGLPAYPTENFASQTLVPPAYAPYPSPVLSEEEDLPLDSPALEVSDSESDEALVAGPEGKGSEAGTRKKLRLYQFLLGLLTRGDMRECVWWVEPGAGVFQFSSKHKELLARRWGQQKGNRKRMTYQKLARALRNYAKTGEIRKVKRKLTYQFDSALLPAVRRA
# How it was run: as §1
# ELK3 = target: T6, ELK3 (Homo sapiens, UniProt P41970 1-407); conditions: protein: recombinant; tags: N-terminal GST; dsDNA, one strand shown
# T6 sequence: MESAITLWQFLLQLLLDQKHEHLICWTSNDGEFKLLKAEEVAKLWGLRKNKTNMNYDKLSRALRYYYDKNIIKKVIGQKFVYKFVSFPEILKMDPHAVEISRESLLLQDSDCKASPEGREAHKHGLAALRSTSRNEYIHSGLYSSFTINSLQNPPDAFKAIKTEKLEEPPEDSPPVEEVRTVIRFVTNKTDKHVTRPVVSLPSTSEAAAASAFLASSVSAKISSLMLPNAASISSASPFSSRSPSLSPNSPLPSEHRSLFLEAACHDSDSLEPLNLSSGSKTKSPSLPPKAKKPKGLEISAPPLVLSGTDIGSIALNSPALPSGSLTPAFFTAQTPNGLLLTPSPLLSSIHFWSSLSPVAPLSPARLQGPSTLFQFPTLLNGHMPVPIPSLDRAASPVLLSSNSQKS
# How it was run: as §1
# FEV = target: T7, FEV (Homo sapiens, UniProt Q99581 1-238); conditions: protein: recombinant; tags: N-terminal GST; dsDNA, one strand shown
# T7 sequence: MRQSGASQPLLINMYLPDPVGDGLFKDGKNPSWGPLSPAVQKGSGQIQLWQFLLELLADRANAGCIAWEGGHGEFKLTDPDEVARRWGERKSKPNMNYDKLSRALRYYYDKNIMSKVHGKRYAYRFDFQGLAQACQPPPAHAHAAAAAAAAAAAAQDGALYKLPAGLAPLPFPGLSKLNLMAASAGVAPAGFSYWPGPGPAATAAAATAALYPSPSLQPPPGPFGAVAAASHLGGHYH
# How it was run: as §1
# ETV5 = ETV5 (Homo sapiens, UniProt P41161 1-510); conditions: protein: recombinant; tags: N-terminal GST; dsDNA, one strand shown
# Chain of ETV5 (P41161 whole entry): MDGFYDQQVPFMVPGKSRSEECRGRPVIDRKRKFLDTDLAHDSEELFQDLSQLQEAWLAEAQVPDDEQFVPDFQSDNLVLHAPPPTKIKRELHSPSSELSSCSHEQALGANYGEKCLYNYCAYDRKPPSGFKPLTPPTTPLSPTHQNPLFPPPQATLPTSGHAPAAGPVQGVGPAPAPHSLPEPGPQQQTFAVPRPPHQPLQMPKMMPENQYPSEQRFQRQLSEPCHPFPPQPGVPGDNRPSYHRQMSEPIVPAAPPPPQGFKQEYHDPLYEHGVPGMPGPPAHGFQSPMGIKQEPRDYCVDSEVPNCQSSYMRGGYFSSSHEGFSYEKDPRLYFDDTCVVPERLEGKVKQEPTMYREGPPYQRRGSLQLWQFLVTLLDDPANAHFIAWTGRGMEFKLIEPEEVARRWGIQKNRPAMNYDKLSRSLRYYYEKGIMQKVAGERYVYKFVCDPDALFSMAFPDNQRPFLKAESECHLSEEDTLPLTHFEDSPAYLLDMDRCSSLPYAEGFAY
# How it was run: as §1
# HSF1 = HSF1 (Homo sapiens, UniProt Q00613 1-529); conditions: protein: recombinant; tags: N-terminal GST; chain copies: 3; dsDNA, one strand shown
# Chain of HSF1 (Q00613 whole entry): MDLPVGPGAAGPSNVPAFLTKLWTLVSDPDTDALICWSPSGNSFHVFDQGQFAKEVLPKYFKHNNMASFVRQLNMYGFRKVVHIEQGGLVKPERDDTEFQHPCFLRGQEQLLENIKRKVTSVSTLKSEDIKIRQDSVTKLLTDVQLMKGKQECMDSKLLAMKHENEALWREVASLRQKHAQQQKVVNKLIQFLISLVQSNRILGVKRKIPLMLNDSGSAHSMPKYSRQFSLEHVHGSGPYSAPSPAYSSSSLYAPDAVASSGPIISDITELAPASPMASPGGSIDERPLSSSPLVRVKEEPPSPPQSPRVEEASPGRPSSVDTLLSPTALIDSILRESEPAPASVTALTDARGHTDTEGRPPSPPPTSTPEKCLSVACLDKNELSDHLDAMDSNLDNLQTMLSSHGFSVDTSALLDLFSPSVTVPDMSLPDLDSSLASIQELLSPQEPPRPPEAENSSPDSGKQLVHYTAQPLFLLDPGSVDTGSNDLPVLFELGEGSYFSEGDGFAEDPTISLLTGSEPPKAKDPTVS
# How it was run: as §1
# SPIC = target: T8, SPIC (Homo sapiens, UniProt Q8N5J4 1-248); conditions: protein: recombinant; tags: N-terminal GST; dsDNA, one strand shown
# T8 sequence: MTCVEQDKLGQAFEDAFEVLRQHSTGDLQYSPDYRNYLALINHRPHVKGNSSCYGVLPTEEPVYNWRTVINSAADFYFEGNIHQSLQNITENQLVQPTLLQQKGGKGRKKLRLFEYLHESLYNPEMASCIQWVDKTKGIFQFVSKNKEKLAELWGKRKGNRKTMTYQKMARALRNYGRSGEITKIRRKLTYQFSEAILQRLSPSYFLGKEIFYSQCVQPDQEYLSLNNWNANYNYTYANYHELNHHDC
# How it was run: as §1
# ELF4 = ELF4 (Homo sapiens, UniProt Q99607 1-663); conditions: protein: recombinant; tags: N-terminal GST; dsDNA, one strand shown
# Chain of ELF4 (Q99607 whole entry): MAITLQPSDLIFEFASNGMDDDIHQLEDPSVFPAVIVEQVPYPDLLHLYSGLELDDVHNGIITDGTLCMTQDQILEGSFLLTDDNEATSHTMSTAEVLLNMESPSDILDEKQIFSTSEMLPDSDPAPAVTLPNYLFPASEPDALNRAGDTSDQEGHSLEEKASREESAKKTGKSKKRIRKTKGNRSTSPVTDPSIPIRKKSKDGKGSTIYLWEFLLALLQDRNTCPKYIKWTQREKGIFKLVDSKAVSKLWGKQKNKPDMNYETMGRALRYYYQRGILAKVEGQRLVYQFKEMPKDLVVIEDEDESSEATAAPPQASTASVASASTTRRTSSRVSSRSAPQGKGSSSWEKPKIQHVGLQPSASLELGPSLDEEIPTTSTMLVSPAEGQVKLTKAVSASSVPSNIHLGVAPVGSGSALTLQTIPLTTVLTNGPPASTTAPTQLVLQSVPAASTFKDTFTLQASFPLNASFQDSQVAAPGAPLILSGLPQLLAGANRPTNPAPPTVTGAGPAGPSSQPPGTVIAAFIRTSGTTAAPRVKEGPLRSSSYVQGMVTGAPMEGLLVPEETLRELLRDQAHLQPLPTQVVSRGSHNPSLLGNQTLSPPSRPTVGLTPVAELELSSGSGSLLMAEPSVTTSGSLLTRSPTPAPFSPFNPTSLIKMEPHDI
# How it was run: as §1
# ELK4 = target: T9, ELK4 (Homo sapiens, UniProt P28324-2 1-405); conditions: protein: recombinant; tags: N-terminal GST; dsDNA, one strand shown
# T9 sequence: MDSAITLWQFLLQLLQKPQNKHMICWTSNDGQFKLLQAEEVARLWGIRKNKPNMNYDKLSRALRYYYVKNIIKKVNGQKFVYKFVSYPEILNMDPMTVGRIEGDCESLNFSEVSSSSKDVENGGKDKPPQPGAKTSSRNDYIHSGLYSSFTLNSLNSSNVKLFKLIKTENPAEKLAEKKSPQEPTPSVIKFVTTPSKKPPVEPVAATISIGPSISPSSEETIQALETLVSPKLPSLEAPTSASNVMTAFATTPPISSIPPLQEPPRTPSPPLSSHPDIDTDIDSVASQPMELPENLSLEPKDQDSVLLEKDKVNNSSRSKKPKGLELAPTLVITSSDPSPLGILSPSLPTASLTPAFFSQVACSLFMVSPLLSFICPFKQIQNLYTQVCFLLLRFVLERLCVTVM
# How it was run: as §1
# ETV2 = target: T10, ETV2 (Homo sapiens, UniProt O00321 1-342); conditions: protein: recombinant; tags: N-terminal GST; dsDNA, one strand shown
# T10 sequence: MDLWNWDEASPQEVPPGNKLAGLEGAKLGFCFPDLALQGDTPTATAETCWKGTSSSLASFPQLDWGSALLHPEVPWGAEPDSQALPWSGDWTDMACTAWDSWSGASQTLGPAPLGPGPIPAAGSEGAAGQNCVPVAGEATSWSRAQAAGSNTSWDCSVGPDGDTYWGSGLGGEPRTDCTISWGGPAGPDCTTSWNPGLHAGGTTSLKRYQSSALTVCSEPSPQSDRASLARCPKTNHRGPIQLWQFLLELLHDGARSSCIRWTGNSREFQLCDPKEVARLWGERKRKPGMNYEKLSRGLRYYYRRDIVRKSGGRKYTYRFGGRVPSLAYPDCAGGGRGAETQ
# How it was run: as §1
# ELF3 = target: T11, ELF3 (Homo sapiens, UniProt P78545 1-371); conditions: protein: recombinant; tags: N-terminal GST; dsDNA, one strand shown
# T11 sequence: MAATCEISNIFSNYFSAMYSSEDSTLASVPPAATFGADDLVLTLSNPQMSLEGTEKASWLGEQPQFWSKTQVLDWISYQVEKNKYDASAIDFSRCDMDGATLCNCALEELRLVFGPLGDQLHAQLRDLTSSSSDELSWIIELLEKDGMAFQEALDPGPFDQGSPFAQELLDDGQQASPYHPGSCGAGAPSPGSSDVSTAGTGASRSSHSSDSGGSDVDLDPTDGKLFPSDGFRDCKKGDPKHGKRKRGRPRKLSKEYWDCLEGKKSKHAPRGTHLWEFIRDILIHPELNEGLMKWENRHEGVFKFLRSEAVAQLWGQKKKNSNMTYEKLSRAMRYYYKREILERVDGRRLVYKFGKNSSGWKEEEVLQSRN
# How it was run: as §1
# CRX = CRX (Homo sapiens, UniProt O43186 1-299); conditions: protein: recombinant; tags: N-terminal GST; dsDNA, one strand shown
# Chain of CRX (O43186 whole entry): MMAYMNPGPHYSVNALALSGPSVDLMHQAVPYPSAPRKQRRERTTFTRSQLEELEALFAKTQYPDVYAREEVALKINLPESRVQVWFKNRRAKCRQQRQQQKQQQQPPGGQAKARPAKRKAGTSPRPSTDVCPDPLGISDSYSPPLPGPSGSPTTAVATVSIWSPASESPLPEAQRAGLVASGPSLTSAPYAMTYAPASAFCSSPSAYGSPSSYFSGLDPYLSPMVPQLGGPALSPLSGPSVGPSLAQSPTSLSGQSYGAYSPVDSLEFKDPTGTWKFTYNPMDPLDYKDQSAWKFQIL
# How it was run: as §1
# ETV1 = ETV1 (Homo sapiens, UniProt P50549 1-477); conditions: protein: recombinant; tags: N-terminal GST; dsDNA, one strand shown
# Chain of ETV1 (P50549 whole entry): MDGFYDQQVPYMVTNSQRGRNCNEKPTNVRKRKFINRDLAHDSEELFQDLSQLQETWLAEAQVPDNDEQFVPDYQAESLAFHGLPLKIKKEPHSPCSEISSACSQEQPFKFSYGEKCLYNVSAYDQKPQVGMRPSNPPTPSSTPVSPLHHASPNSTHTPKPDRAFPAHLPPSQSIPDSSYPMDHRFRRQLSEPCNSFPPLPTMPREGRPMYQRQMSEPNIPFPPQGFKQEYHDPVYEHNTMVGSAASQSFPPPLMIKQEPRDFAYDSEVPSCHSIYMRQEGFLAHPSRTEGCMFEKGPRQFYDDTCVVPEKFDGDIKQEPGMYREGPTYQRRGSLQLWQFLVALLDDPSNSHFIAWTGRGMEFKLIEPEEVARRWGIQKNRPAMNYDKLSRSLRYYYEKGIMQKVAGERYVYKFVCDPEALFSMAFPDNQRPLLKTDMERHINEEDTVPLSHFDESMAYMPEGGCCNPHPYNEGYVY
# How it was run: as §1
sequence,measurement,setting,value
ACGAAT,binding signal,FLI1,"1.12 fold enrichment (6-mer frequency, TF over GST control)"
same,binding signal,ELK1,"1.1 fold enrichment (6-mer frequency, TF over GST control)"
same,binding signal,GABPA,"1.22 fold enrichment (6-mer frequency, TF over GST control)"
same,binding signal,ERG,"1.07 fold enrichment (6-mer frequency, TF over GST control)"
same,binding signal,ELF1,"1.15 fold enrichment (6-mer frequency, TF over GST control)"
same,binding signal,EHF,"1.13 fold enrichment (6-mer frequency, TF over GST control)"
same,binding signal,SPI1,"1.13 fold enrichment (6-mer frequency, TF over GST control)"
same,binding signal,SPIB,"1.15 fold enrichment (6-mer frequency, TF over GST control)"
same,binding signal,ELK3,"1.13 fold enrichment (6-mer frequency, TF over GST control)"
same,binding signal,FEV,"1.17 fold enrichment (6-mer frequency, TF over GST control)"
same,binding signal,ETV5,"1.14 fold enrichment (6-mer frequency, TF over GST control)"
same,binding signal,HSF1,"1.39 fold enrichment (6-mer frequency, TF over GST control)"
same,binding signal,SPIC,"1.16 fold enrichment (6-mer frequency, TF over GST control)"
same,binding signal,ELF4,"1.11 fold enrichment (6-mer frequency, TF over GST control)"
same,binding signal,ELK4,"1.2 fold enrichment (6-mer frequency, TF over GST control)"
same,binding signal,ETV2,"1.15 fold enrichment (6-mer frequency, TF over GST control)"
same,binding signal,ELF3,"1.12 fold enrichment (6-mer frequency, TF over GST control)"
same,binding signal,CRX,"1.21 fold enrichment (6-mer frequency, TF over GST control)"
same,binding signal,ETV1,"1.14 fold enrichment (6-mer frequency, TF over GST control)"
